Consider eight molecules from the supplement of paper PMC7393113.

This experiment has as its system iBMDM (immortalised mouse bone-marrow-derived macrophages), LPS-stimulated. The experiment in a line: mitochondrial superoxide (MitoSOX fluorescence) fold increase over unstimulated control; higher = more LPS-induced mitochondrial ROS (less inhibition). Conditions: inhibitor concentration: 500 nM, LPS: 100 ng/ml. The method, boiled down: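 Immortalised mouse bone-marrow-derived macrophages in black 96-well plates were kept in phenol-red-free 1% FCS/DMEM for 20 h, pretreated 30 min with kinase inhibitors (500 nM), loaded with 1 μM MitoSox for 10 min and then given LPS (100 ng/ml). Fluorescence at excitation/emission 510/580 nm was read on a ClarioStar plate reader every 60 min for 4 h, with wells in triplicate. Mitochondrial superoxide is given as fold induction over untreated macrophages, averaged across replicates.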

The structures appear in SMILES notation. ± gives the standard deviation of the averaged measurements.

For `N#CC(C#N)=Cc1ccc(O)c(O)c1`, the mitochondrial superoxide amounted to 1.364 ± 0.013 (time after LPS: 1 h), 1.45 ± 0.055 (time after LPS: 2 h) and 1.666 ± 0.0094 (time after LPS: 4 h).

With `COC[C@H]1OC(=O)c2coc3c2[C@@]1(C)C1=C(C3=O)[C@@H]2CCC(=O)[C@@]2(C)C[C@H]1OC(C)=O` [Wortmannin], the mitochondrial superoxide reads like this: (time after LPS: 1 h) 1.4 ± 0.084; (time after LPS: 2 h) 1.45 ± 0.05; (time after LPS: 4 h) 1.78 ± 0.079.

As to `Cn1cc(C2=C(c3cn(C4CCN(Cc5ccccn5)CC4)c4ccccc34)C(=O)NC2=O)c2ccccc21`, the mitochondrial superoxide by setting is: (time after LPS: 1 h) 1.7 ± 0.15; (time after LPS: 2 h) 1.76 ± 0.18; (time after LPS: 4 h) 1.92 ± 0.14.

Regarding `CCN1CCN(C(=O)Cc2ccc(Nc3ncc(F)c(Nc4ccc(C(=O)Nc5ccccc5Cl)cc4)n3)cc2)CC1` [Aurora A Inhibitor I], the mitochondrial superoxide is, setting by setting: (time after LPS: 1 h) 1.17 ± 0.065; (time after LPS: 2 h) 1.24 ± 0.014; (time after LPS: 4 h) 1.32 ± 0.049.

Consider `Cc1ccccc1-n1c(Cn2ncc3c(N)ncnc32)nc2cccc(C)c2c1=O`, for which the mitochondrial superoxide by setting is: (time after LPS: 1 h) 1.14 ± 0.012; (time after LPS: 2 h) 1.25 ± 0.041; (time after LPS: 4 h) 1.32 ± 0.04.

As to `O=c1[nH]c2ccc(Cl)cc2c(N[C@@H]2CN3CCC2CC3)c1-c1nc2ccccc2[nH]1`, the mitochondrial superoxide came to 1.2 ± 0.013 (time after LPS: 1 h), 1.4 ± 0.045 (time after LPS: 2 h) and 1.68 ± 0.044 (time after LPS: 4 h).

For the molecule `CC(C)(C)c1cc(C=C(C#N)C#N)cc(Br)c1O`, the mitochondrial superoxide is, setting by setting: (time after LPS: 1 h) 1.12 ± 0.029; (time after LPS: 2 h) 1.16 ± 0.069; (time after LPS: 4 h) 1.11 ± 0.063.

On to `CC(C)(C)c1cc(C=C(C#N)C#N)cc(C(C)(C)C)c1O` [Tyrphostin 9], for which the mitochondrial superoxide reads like this: (time after LPS: 1 h) 1.17 ± 0.033; (time after LPS: 2 h) 1.21 ± 0.041; (time after LPS: 4 h) 1.275 ± 0.0071.
